# Data reported in PubChem BioAssay (NCI).
# Values joined by “and” are separate entries in the source; they are usually repeats but may differ in a detail not shown here. Identical values can stand only once. Compounds without any hit were thinned out: in the full panel of roughly 83,000, 20% have a hit.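 96-well plates, one dose, 48 hours. Percent growth reported; active if below 10.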 Active and inactive are the calls of the source.
# Tests used:
# Test in all cases: NCI-60 one-dose screen, 48 h (100 = growth as untreated, 0 = no growth, -100 = all killed)
# Settings in all cases: 10 µM unless noted
# SR leukemia = system: SR leukemia
# RPMI-8226 leukemia = system: RPMI-8226 leukemia
# OVCAR-5 ovarian = system: OVCAR-5 ovarian
# OVCAR-4 ovarian = system: OVCAR-4 ovarian
# SK-OV-3 ovarian = system: SK-OV-3 ovarian
# IGROV1 ovarian = system: IGROV1 ovarian
# OVCAR-3 ovarian = system: OVCAR-3 ovarian
# HS 578T breast = system: HS 578T breast
# NCI/ADR-RES ovarian = system: NCI/ADR-RES ovarian
SMILES,growth (SR leukemia),growth (RPMI-8226 leukemia),growth (OVCAR-5 ovarian),growth (OVCAR-4 ovarian),growth (SK-OV-3 ovarian),growth (IGROV1 ovarian),growth (OVCAR-3 ovarian),growth (HS 578T breast),growth (NCI/ADR-RES ovarian)
O=C(CCN1CCOCC1)Nc1cccc(-n2cc(-c3ccncc3)c(-c3ccc(Cl)c(O)c3)n2)c1,16.8% (inactive),17.1% (inactive),62.2% (inactive),66.5% (inactive),25.1% (inactive),51.8% (inactive),14.3% (inactive),7.21% (active),21.5% (inactive)
CCCCC1=C(Br)C(=O)c2nc(C)ccc2C1=O,21.8% (inactive),58.5% (inactive),102% (inactive),75.5% (inactive),95% (inactive),83.9% (inactive),48.5% (inactive),90.9% (inactive),100% (inactive)
N=c1ccccn1CCO,87.7% (inactive),98.3% (inactive),99% (inactive),122% (inactive),100% (inactive),112% (inactive),121% (inactive),110% (inactive),116% (inactive)
C=C(C)[C@@H]1CC[C@]2(C)[C@H](CC(=O)N[C@H]3[C@@H]4C[C@](C)(C(=O)OC)CC[C@]4(C)CC[C@]32C)[C@@]1(C)CCC#N,41.8% (inactive),48.3% (inactive),91.6% (inactive),76.7% (inactive),97.4% (inactive),95.2% (inactive),79.7% (inactive),93.4% (inactive),86.6% (inactive)
O=Nc1c(O)ccc2ccccc12,23.6% (inactive) and 87.6% (inactive),37.8% (inactive) and 79.9% (inactive),70.1% (inactive) and 112% (inactive),19% (inactive) and 89% (inactive),93.6% (inactive) and 101% (inactive),51.5% (inactive) and 42% (inactive),1.11% (active) and 81% (inactive),54% (inactive) and 112% (inactive),6.43% (active) and 97.7% (inactive)
N#C/C(=N\Nc1ccc(Cl)cc1)C(=O)Nc1cc(-c2ccccc2)nn1-c1ccccc1,89.4% (inactive),1.81% (active),81.6% (inactive),36.8% (inactive),26.4% (inactive),19.9% (inactive),15.4% (inactive),47% (inactive),29.7% (inactive)
Cn1cc(-c2nc3c(F)cc4[nH]ncc4c3c3c2CCCC3)c(C(F)F)n1,-16.9% (active),27.7% (inactive),71.2% (inactive),100% (inactive),37.2% (inactive),51.8% (inactive),84.4% (inactive),40.4% (inactive),77.9% (inactive)
Nc1n[nH]c2cccc(C#Cc3cccc(NC(=O)c4ccc(N5CCOCC5)c(C(F)(F)F)c4)c3)c12,12.6% (inactive),-0.476% (active),8.26% (active),25.6% (inactive),2.24% (active),-39.1% (active),34.9% (inactive),-11.4% (active),14.4% (inactive)
CN1CCN(c2ccc(Nc3ncc(C(N)=O)c(NCCCNC(=O)C4CCC4)n3)cc2)CC1,30.1% (inactive),101% (inactive),116% (inactive),73.1% (inactive),37.8% (inactive),85.7% (inactive),13.3% (inactive),67.2% (inactive),105% (inactive)
CCN1C(=O)/C(=c2\sc3n(c2=O)C2C(NN=3)N(CC)C(=O)N2CC)c2ccccc21 (stereo not drawn),15.3% (inactive),50.8% (inactive),54.2% (inactive),49.5% (inactive),54.5% (inactive),29% (inactive),-19% (active),24.4% (inactive),5.59% (active)
Cc1ccccc1SSc1ccccc1C,65.4% (inactive),98.5% (inactive),75.5% (inactive),94.5% (inactive),96.9% (inactive),84.6% (inactive),120% (inactive),97.7% (inactive),86.4% (inactive)
COc1c(NC=O)c2c(c([N+](=O)[O-])c1OC)C(=O)OC2,86.9% (inactive),78% (inactive) and 96.5% (inactive),120% (inactive) and 99.7% (inactive),103% (inactive),107% (inactive) and 108% (inactive),103% (inactive),115% (inactive),–,117% (inactive) and 108% (inactive)
CCOC(=O)C(=CCC(C)C)C(=O)OCC,119% (inactive),99% (inactive),95.8% (inactive),95.2% (inactive),98.5% (inactive),104% (inactive),99.5% (inactive),98.6% (inactive),93.8% (inactive)
CCC(=O)Oc1cc(Cl)c(Cl)cc1Cl,101% (inactive),102% (inactive),90.2% (inactive),101% (inactive),107% (inactive),108% (inactive),113% (inactive),97.4% (inactive),108% (inactive)
COc1cc(-c2nc3occn3c2-c2ccnc(NCCCNS(=O)(=O)c3ccc(O)cc3)n2)ccc1F,74.2% (inactive),97% (inactive),138% (inactive),129% (inactive),82.4% (inactive),97.8% (inactive),117% (inactive),93% (inactive),104% (inactive)
CCOC(=O)C(=Cc1ccc(C#N)cc1)C(=O)OCC,0.158% (active),-1.68% (active),30.8% (inactive),–,84.9% (inactive),32.7% (inactive),17% (inactive),78.5% (inactive),20.3% (inactive)
CCCCCCCCCCCCCCCC(=O)O[C@@H]1[C@@H](O)[C@@H](O)C([C@H](NC(=O)[C@@H]2C[C@@H](CCC)CN2C)[C@H](C)Cl)O[C@@H]1SC (stereo partly drawn),98.5% (inactive),90.9% (inactive),97.1% (inactive),105% (inactive),98.2% (inactive),101% (inactive),109% (inactive),122% (inactive),112% (inactive)
O=C1/C(=C/c2ccccc2[N+](=O)[O-])Cc2ccccc21,3.7% (active) and 11.5% (inactive),-5.97% (active) and 3.37% (active),-1.63% (active) and 12.7% (inactive),-36.5% (active) and -39.5% (active),70.4% (inactive) and 95.2% (inactive),-10.6% (active) and 17.3% (inactive),-23.8% (active) and -50.2% (active),32.3% (inactive) and 71.2% (inactive),-47.5% (active)
Cc1ccc2c(c1)C(C)Cc1c(ncnc1-n1cnc3cc(C)ccc31)N2C (stereo not drawn),1.44% (active),-0.691% (active),79% (inactive),–,5.86% (active),21.9% (inactive),20.2% (inactive),31.6% (inactive),5.12% (active)
CCN(CC)CCOc1ccc(/C(=C(\Cl)c2ccccc2)c2ccccc2)cc1,17.4% (inactive) and 85.1% (inactive),-21.2% (active) and 88.8% (inactive),47.5% (inactive) and 72.4% (inactive),55.5% (inactive) and 47.4% (inactive),45.5% (inactive) and 80.8% (inactive),–,76.9% (inactive) and 118% (inactive),55% (inactive),59.3% (inactive) and 92.9% (inactive)
Cc1ccc(Cl)cc1N1CCN(C(=O)[C@@H]2C[C@@H]2c2ccc(F)cc2)CC1,80.4% (inactive),62.9% (inactive),94.4% (inactive),85.9% (inactive),90.3% (inactive),71.1% (inactive),95.3% (inactive),90.9% (inactive),89.7% (inactive)
O=C1C(=C(O)c2ccccc2)C(=O)c2ccccc21,115% (inactive),94.3% (inactive),104% (inactive),–,101% (inactive),106% (inactive),109% (inactive),120% (inactive),108% (inactive)
O=S(=O)(Nc1ccc(F)cc1)c1ccc(-c2cnc(C3CC3)o2)cc1,11.6% (inactive),17.2% (inactive),59.1% (inactive),69.9% (inactive),39.7% (inactive),37.9% (inactive),10.2% (inactive),14.1% (inactive),-0.888% (active)
COc1cc(NS(=O)(=O)C(C)C)cc(-c2cc(-c3ccc(N4CCNCC4)cc3)cnc2N)c1,54.1% (inactive),80% (inactive),73.2% (inactive),95.9% (inactive),96.9% (inactive),36.9% (inactive),90.8% (inactive),65.4% (inactive),111% (inactive)
Cn1cc(-c2csc(-c3cn(CCOC(N)=O)c4ccccc34)n2)c2cccnc21,20.3% (inactive),74.1% (inactive),104% (inactive),102% (inactive),95.2% (inactive),77.7% (inactive),94.9% (inactive),92.6% (inactive),82.9% (inactive)
CC1(C)C(N)=Nc2cc(OCCCN3Cc4ccc(OCCc5cn(CC(=O)N6CCC(CCN7CCCC7)CC6)nn5)cc4C3)c(OCC3CC3)cc21,115% (inactive),88.8% (inactive),95% (inactive),94.6% (inactive),105% (inactive),101% (inactive),114% (inactive),97.2% (inactive),103% (inactive)
CCNC(=O)Oc1ccc(/C(=C(/C)Cc2ccc(OC)cc2)c2ccc(OCCN(CC)CC)cc2)cc1,-55.3% (active),-14.8% (active),89.9% (inactive),69.4% (inactive),88.6% (inactive),74.7% (inactive),50.7% (inactive),45.9% (inactive),78.1% (inactive)
